We go through 20 molecules from PubChem BioAssay (NCATS).

In assay [1] the target is Glutathione peroxidase 1 (Homo sapiens) (UniProt P07203). Description: Primary qHTS Assay for Inhibitors of Recombinant Selenoprotein Glutathione Peroxidase 1 (GPX1) (AID 1845191). Further: nearly all actives have a fitted effect of over 65% in size. On activity, negative = inhibition: on the % scale 0 is the no-effect control and ±100 the full control effect. The gist of the method: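 GPX1 10 nM, GR 100 nM, GSH 1 mM, NADPH 0.5 mM, CHP 0.5 mM (final). 30-min cpd preincubation, RT. Ex340/Em450 read t=0, t=15 min.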
For orientation: In qHTS, concentration-response curves come from the screen itself.

Assay [2] has as its target Phospholipid hydroperoxide glutathione peroxidase GPX4 (Homo sapiens) (UniProt P36969). Kind of assay: Primary qHTS Assay for Inhibitors of Recombinant Selenoprotein Glutathione Peroxidase 4 (GPX4) (AID 1845192). Further: nearly all actives have a fitted effect of over 65% in size. On activity change, negative = inhibition: series mostly up to about 50 µM; on the % scale 0 is the no-effect control and ±100 the full control effect. The gist of the method: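 qHTS, GR-coupled: GPX4 200 nM + cpd 30 min RT → GSH 1 mM, NADPH 0.5 mM, GR 100 nM → CHP 0.5 mM start; fluor 340/450 at t0 and t15 min; no-enzyme wells as control.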

For assay [3], the target named is Luciferin 4-monooxygenase (Photinus pyralis) (UniProt P08659). Description: Primary firefly luciferase (FLuc) qHTS assay for identification of artifact compounds. (AID 1845220). Further: nearly all actives have a fitted effect of over 60% in size.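 On activity change, negative = inhibition: series mostly up to about 54 µM; plate controls were DMSO vehicle for no effect and no enzyme for full effect.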 Put shortly:
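Reaction readout was CCD-imaged luminescence, taken 5 min after adding 10 nM purified firefly enzyme to compound-treated wells holding 10 uM luciferin and ATP in pH 7.6 buffer.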

Assay [4] in a line: Primary fluorescence-based thiol-reactive (MSTI) qHTS assay for identification of artifact compounds. (AID 1845221). Further: nearly all actives have a fitted effect of over 65% in size. Further: potency means the concentration at half of the fitted maximal effect.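 On activity change, negative = thiol reactive: series mostly up to about 54 µM; thiol-reactive compounds lower the probe fluorescence signal.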 Put shortly:
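Curve-fitted percent inhibition (4-parameter Hill) derived from fluorescence, Ex 525/Em 598 nm, scaled with Acetyl-MSTI and MSTI; 1 h incubation at room temperature.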

For assay [5], the system named is Nanoluciferase (engineered Oplophorus gracilirostris luciferase). Kind of assay: Primary Nanoluciferase (NLuc) qHTS assay for identification of artifact compounds. (AID 1845222).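 Further: NLuc secreted into diluted conditioned medium of S16 cells; series mostly up to about 54 µM.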 Put shortly:
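Concentration-response data were obtained by luminescence after 5 min with Nano-Glo substrate at 1:100. The enzyme was diluted S16 NLuc-expressing cell medium, preincubated with compound for 15 min at RT. Curves were fitted with a 4-parameter Hill model.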

Assay [6] can be described thus: Primary redox qHTS assay for identification of artifact compounds. (AID 1845223).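 Further: 0% = DMSO and 100% = reference compound.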 The gist of the method: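 Redox-cycling detection via DTT (250 uM final) oxidation coupled to Amplex Red (25 uM)/HRP (250 mU/mL) in HBSS. 15 min preincubation plus 30 min after DTT, room temperature. Ex/Em 525/598 nm; 4-parameter Hill fit against DMSO and 10 uM DA3003.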

Each structure is given as a SMILES string. Unmarked numbers belong to inactive results. Results filed as inconclusive are left out. Activity calls are given as the source filed them. The call rests on the fitted dose curve; in most records, active means well fitted curve in the direction sought with a large enough effect; inconclusive means small, poorly fitted or top-dose-only effect, or another doubt; inactive means no such curve, though single readings can be large; an effect the other way counts as inactive or inconclusive.

Chain of Phospholipid hydroperoxide glutathione peroxidase GPX4 (Homo sapiens) (P36969 whole entry, looked up): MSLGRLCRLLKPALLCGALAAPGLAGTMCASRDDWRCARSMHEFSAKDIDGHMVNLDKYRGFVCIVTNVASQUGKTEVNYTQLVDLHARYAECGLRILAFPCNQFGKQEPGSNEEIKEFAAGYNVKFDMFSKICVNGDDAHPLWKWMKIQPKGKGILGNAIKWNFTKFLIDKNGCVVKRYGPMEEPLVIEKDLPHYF
Chain of Glutathione peroxidase 1 (Homo sapiens) (P07203 whole entry, looked up): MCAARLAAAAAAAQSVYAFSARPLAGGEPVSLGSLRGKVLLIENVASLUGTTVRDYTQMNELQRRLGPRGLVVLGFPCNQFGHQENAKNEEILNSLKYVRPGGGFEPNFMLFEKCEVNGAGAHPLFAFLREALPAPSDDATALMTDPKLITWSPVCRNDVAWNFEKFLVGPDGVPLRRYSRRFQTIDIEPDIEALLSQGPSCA

Take `CC(c1c[nH]c2ccccc12)C(O)C(=O)O` (stereo not given): the Potency entry in assay [1], in assay [2], in assay [3], in assay [5] and in assay [6] was “inactive” each time. In addition, in assay [4], the Potency was 10.6 µM (active).

On to `C=CC(C)(C)C12CC3C(=O)NC(Cc4cnc[nH]4)C(=O)N3C1Nc1ccccc12` (stereo not given), for which the Potency result in assay [1], in assay [2], in assay [3], in assay [4], in assay [5] and in assay [6] was “inactive” in each case.

As to `CCN[C@@H]1C[C@H](N)[C@@H](O[C@H]2OC(CN)=CC[C@H]2N)[C@H](O)[C@H]1O[C@H]1OC[C@](C)(O)[C@H](NC)[C@H]1O`, the Potency result in assay [1], in assay [2], in assay [3], in assay [4], in assay [5] and in assay [6] was “inactive” in each case.

`CC1=C2C(=O)O[C@@H](c3ccoc3)[C@]2(C)CCC1`: the Potency result in assay [1], in assay [2], in assay [3], in assay [4], in assay [5] and in assay [6] was “inactive” throughout.

Regarding `CC(C)(O)C1=CCC23COC(C2)C(O)(C(=O)O)CCC13` (stereo not given), the Potency entry in assay [1], in assay [2], in assay [3], in assay [4], in assay [5] and in assay [6] was “inactive” each time.

Regarding `C=C1CC2C3(C)C(O)CC(=O)C(C)(C)C3C(OC(C)=O)C(OC(C)=O)C2(C)C2C(=O)OC(C)(C(=O)OC)C(=O)C12C` (stereo not given), the Potency entry in assay [1], in assay [2], in assay [3], in assay [4], in assay [5] and in assay [6] was “inactive” each time.

For the molecule `CC(=O)OCCC(C)CCC1C(C)(O)CCC2C(C)(C)CCCC21C` (stereo not given), the Potency entry in assay [1], in assay [2], in assay [3], in assay [4], in assay [5] and in assay [6] was “inactive” in each case.

As to `CCC1CC2C(C)=CC3CCCCC3C2(C)C2(OC(=O)C(C)(O)OC2=O)O1` (stereo not given), the Potency entry in assay [1], in assay [2], in assay [3], in assay [4], in assay [5] and in assay [6] was “inactive” each time.

As to `C[C@]12CC[C@@H]3c4ccc(O[C@@H]5O[C@H](C(=O)O)[C@@H](O)[C@H](O)[C@H]5O)cc4CC[C@H]3[C@@H]1CCC2=O`, the Potency result in assay [1], in assay [2], in assay [3], in assay [4], in assay [5] and in assay [6] was “inactive” each time.

Consider `CCn1c2ccccc2c2cc(CNC)ccc21`, for which the Potency entry in assay [1], in assay [2], in assay [3], in assay [4], in assay [5] and in assay [6] was “inactive” throughout.

As to `COC(=O)c1cc(CN2CCN(C(=N)N)CC2)cc(C(=O)N2CCN(C(=O)c3ccc(C(=N)N)cc3)CC2)c1`, the Potency entry in assay [1], in assay [2], in assay [3], in assay [4], in assay [5] and in assay [6] was “inactive” in each case.

Consider `OCc1ccccc1O[C@@H]1O[C@H](CO)[C@@H](O)[C@H](O)[C@H]1O`, for which the Potency entry in assay [1], in assay [2], in assay [3], in assay [5] and in assay [6] was “inactive” each time. For the same molecule, the Potency in assay [4] is 23.8 µM (active).

On to `COC(=O)C1=CO[C@@H](O[C@@H]2O[C@H](CO[C@@H]3O[C@H](COC(=O)/C=C/c4ccc(O)cc4)[C@@H](O)[C@H](O)[C@H]3O)[C@@H](O)[C@H](O)[C@H]2O)[C@@H]2C(CO)=CC[C@H]12`, for which the Potency entry in assay [1], in assay [2], in assay [3], in assay [4], in assay [5] and in assay [6] was “inactive” in each case.

Consider `CC1=CC2(O)/C=C/C(C)(O)CC(O)/C=C/C(=O)OC23C(=O)NC(CC(C)C)C3C1C` (stereo not given), for which the Potency result in assay [1], in assay [2], in assay [3], in assay [4], in assay [5] and in assay [6] was “inactive” throughout.

`COc1cc(/C=C/C(=O)OC2CC3CCC2(C)C3(C)C)ccc1O` (stereo not given): the Potency entry in assay [1], in assay [2], in assay [3], in assay [4], in assay [5] and in assay [6] was “inactive” in each case.

Regarding `CC1CCC2(NC1)OC1C(=O)C3C4CCC5CC(O[C@@H]6O[C@H](CO)[C@@H](O)[C@H](O)[C@H]6O[C@@H]6O[C@@H](C)[C@H](O)[C@@H](O)[C@H]6O)CCC5(C)C4CCC3(C)C1C2C` (stereo not given in full), the Potency result in assay [1], in assay [2], in assay [3], in assay [4], in assay [5] and in assay [6] was “inactive” in each case.

As for `Clc1ccc(CN[C@H]2CCN(c3ncc(Br)cn3)C2)c(Cl)c1`, the Potency entry in assay [1], in assay [2], in assay [3], in assay [4], in assay [5] and in assay [6] was “inactive” each time.

As for `CC(=O)O[C@@H]1C[C@@]23C[C@@]24CC[C@H](OC2OC[C@@H](O)[C@H](O)[C@H]2O)C(C)(C)[C@@H]4CC[C@H]3[C@]2(C)CC3OC4(C[C@@H](C)C3[C@@]12C)OCC1(C)OC14` (stereo not given in full), the Potency result in assay [1], in assay [2], in assay [3], in assay [4], in assay [5] and in assay [6] was “inactive” in each case.

In the case of `CCC/C=C/C(=O)O[C@H]1CC(C)(C)CC2[C@]13[C@H](O)O[C@@]21CCC2[C@@]4(C)CC[C@H](O[C@@H]5O[C@H](C(=O)O)[C@@H](O)[C@H](O[C@@H]6O[C@H](CO)[C@H](O)[C@H](O)[C@H]6O[C@@H]6O[C@@H](C)[C@H](O)[C@@H](O)[C@H]6O[C@@H]6OC[C@](O)(CO)[C@H]6O)[C@H]5O[C@@H]5O[C@H](CO)[C@H](O)[C@H](O)[C@H]5O)C(C)(C)C4CC[C@@]2(C)[C@]1(C)C[C@H]3OC(C)=O` (stereo not given in full), the outcome was “inactive [at 9.52 µM]” in assay [1] and “inactive [at 11.6 µM]” in assay [3]. Also, in assay [2], the activity change, negative = inhibition is -8.75% [at 9.73 µM]. Further, the activity change, negative = thiol reactive in assay [4] is 179% [at 11.5 µM]. Moreover, the activity, negative = inhibition in assay [5] was 4.57% [at 11.6 µM]. Besides, in assay [6], the redox activity (% of DA3003) is -2.32% [at 11.5 µM].

Turning to `CCC(C)(O)C(O)C(=O)OCc1ccc(O[C@@H]2O[C@H](CO)[C@@H](O)[C@H](O)[C@H]2O)cc1` (stereo not given in full), the Potency entry in assay [1], in assay [2], in assay [3], in assay [4], in assay [5] and in assay [6] was “inactive” each time.
